From PubChem BioAssay (EPA / NIEHS)
Values joined by “and” are separate entries in the source; they are usually repeats but may differ in a detail not shown here. Equal values may be shown once. Inconclusive results are not listed. More than one record can exist for a structure, and the calls need not agree. Active and inactive are the calls of the source. How the source made its calls, unless noted: active means hit-call score of the fitted dose curve at least 0.9, where 1 is the maximum; inactive means score below 0.9.

Legend:
[1] = CCTE_Simmons_MITO_basal_resp_rate: CCTE's HepG2 Seahorse XF Respirometric Screening Assay at Basal Respiratory State, Simmons Lab (AID 2284001); details: actives raise or lower the signal
How it was run: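 Basal-phase OCR of HepG2 cells on a Seahorse XF96, analysed by bidirectional fit relative to DMSO vehicle; chemicals at 7 concentrations, 125 nM–100 uM final; three biological replicates; fenpyroximate and 2,4-dinitrophenol positive controls.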

[2] = CCTE_Simmons_MITO_max_resp_rate: CCTE's HepG2 Seahorse XF Respirometric Screening Assay at Maximal Respiratory State [uncoupled], Simmons Lab (AID 2284002); details: actives raise or lower the signal
How it was run: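 HepG2 oxygen consumption measured on Seahorse XF after FCCP uncoupling, following test compound injection; 7 concentrations from 125 nM to 100 uM final. Readings every 6 min over 72 min, three biological replicates; bidirectional fit versus DMSO.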

[3] = CCTE_Simmons_MITO_inhib_resp_rate: CCTE's HepG2 Seahorse XF Respirometric Screening Assay at Inhibited Respiratory State [full ETC block], Simmons Lab (AID 2284006); details: actives raise or lower the signal
How it was run: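 Test chemicals at seven final concentrations (125 nM–100 uM) in three biological replicates, with DMSO as vehicle. HepG2 oxygen consumption was then tracked on a Seahorse XF96 for 72 min through FCCP and rotenone/antimycin A phases, with the inhibited-phase rate as the endpoint.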

[4] = CCTE_Simmons_MITO_viability: CellTiter-Glo Viability Assessment for CCTE's HepG2 Seahorse XF Respirometric Screening Assay [post-hoc], Simmons Lab (AID 2284007; active means hit-call score of the fitted dose curve at least 0.9, where 1 is the maximum;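 on AC50: cells exposed to chemical for 90 min before the ATP read; actives lower ATP signal relative to DMSO baseline meaning reduced viability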)
How it was run: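 Post-hoc viability check on the HepG2 respirometry plates: luciferase-based ATP signal measured once, after 90 min compound exposure spanning 125 nM–100 uM final. Activity was referenced to DMSO as baseline.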

[5] = CCTE_Shafer_MEA_acute_spike_number: CCTE's Neural Acute Assay for Total Number of Spikes, Shafer Lab (AID 2284008);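 on AC50: curve fitted for decrease in spike count so AC50 reflects inhibitors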
How it was run: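 Rat primary cortical neurons on 48-well MEA plates, DIV 13 or 15, at 37 C. 40 min baseline then 40 min with compound (0.03-40 uM); spikes detected at 8x rms noise, expressed as percent change from baseline.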

[6] = CCTE_Shafer_MEA_acute_firing_rate_mean: CCTE's Neural Acute Assay for Mean Firing Rate, Shafer Lab (AID 2284009);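 further: analyzed for loss of signal so actives lower firing rate relative to DMSO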
How it was run: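 Rat cortical neuron cultures matured to DIV 13 or 15, equilibrated 20 min at 37 C, then recorded 40 min for baseline. Compound (0.03-40 uM) added and a further 40 min recorded; percent change in mean firing rate calculated per well.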

[7] = CCTE_Harrill_HTTr_Viability_MCF7: CCTE's 6-hour Cell Viability Assessment for the High-Throughput Transcriptomics (HTTr) Platform, in MCF-7 cells cultured in DMEM + 10% fetal bovine serum, Harrill Lab (AID 2284010)
How it was run: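 Eight-point concentration series, six-hour exposure. Propidium iodide exclusion imaged to assess membrane integrity as a cytotoxicity readout; bidirectional fitting was done with DMSO as negative control and activity baseline.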

[8] = CCTE_Harrill_HTTr_Apoptosis_MCF7: CCTE's 6-hour Apoptosis Assessment for the High-Throughput Transcriptomics (HTTr) Platform, in MCF-7 cells cultured in DMEM + 10% fetal bovine serum, Harrill Lab (AID 2284011)
How it was run: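 MCF-7 cells in DMEM + 10% FBS exposed 6 h to chemicals over an eight-point dilution series. Caspase-3/7 activation imaged by high-content CellEvent Green staining; fitted bidirectionally versus DMSO.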

[9] = CCTE_Shafer_MEA_acute_burst_number: CCTE's Neural Acute Assay for Single-Electrode Bursts, Shafer Lab (AID 2284013)
How it was run: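 Percent change in single-electrode burst number per well, from 40-min recordings taken before and after adding compound (0.03-40 uM) to primary rat cortical neurons on MEA plates at DIV 13 or 15, 37 C.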

[10] = CCTE_Harrill_HTTr_CellCount_MCF7: CCTE's Cell Proliferation Assessment for the High-Throughput Transcriptomics (HTTr) Platform, Harrill Lab (AID 2284012; active means hit-call score of the fitted dose curve at least 0.9, where 1 is the maximum;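 further: count of Hoechst-stained nuclei per well by high-content imaging in MCF-7 cells; cells exposed to compound for six hours; intended direction is loss of nuclei count meaning fewer cells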)
How it was run: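 For this full-screen endpoint, MCF-7 cultures received eight compound dilutions for six hours. Well nuclei counts from Hoechst imaging were analyzed relative to DMSO.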

In the case of `CC(c1ccc(O)cc1)(c1ccc(O)cc1)c1ccc(O)cc1`, the AC50 [1] was 14.5 µM (active), the outcome [2] was “inactive” and the outcome [3] was “inactive”. The outcome [4] was “inactive”, the AC50 [5] was 3.97 µM (active) and the AC50 [6] was 3.97 µM (active). The outcome [7] was “inactive”, the outcome [8] was “inactive” and the outcome [9] was “inactive”.

For `CCC(=O)O[C@H]1CC[C@H]2[C@@H]3CCC4=CC(=O)CC[C@]4(C)[C@H]3CC[C@]12C`, the outcome [2] was “inactive”, the outcome [3] was “inactive” and the outcome [7] was “inactive”.

For `C=CC(N)=O`, the outcome [5] was “inactive”, the outcome [6] was “inactive” and the outcome [7] was “inactive”. For the same compound, the outcome [8] was “inactive”, the outcome [10] was “inactive” and the outcome [9] was “inactive”.

For `Oc1c(Cl)c(Cl)c(Cl)c(Cl)c1Cl`, the AC50 [1] was 0.451 µM (active), the AC50 [2] was 16.2 µM (active) and the outcome [3] was “inactive”. The AC50 [4] was 6.35 µM (active), the outcome [7] was “inactive” and the outcome [8] was “inactive”. For the same compound, the outcome [10] was “inactive”.

For `O=C(O)C(F)(F)C(F)(F)C(F)(F)C(F)(F)C(F)(F)C(F)(F)C(F)(F)C(F)(F)C(F)(F)F`, the outcome [1] was “inactive”, the outcome [2] was “inactive” and the outcome [3] was “inactive”. The outcome [4] was “inactive”, the outcome [7] was “inactive” and the outcome [10] was “inactive”.

With `O=C(N[C@H]1CN2CCC1CC2)c1cc2ccoc2cn1` the outcome [5] was “inactive”, the outcome [6] was “inactive” and the outcome [7] was “inactive”. For the same compound, the outcome [8] was “inactive”, the outcome [10] was “inactive” and the outcome [9] was “inactive”.

With `CCCCCCCCCc1ccc(O)cc1` the AC50 [5] was 9.9 µM (active), the AC50 [6] was 9.87 µM (active) and the outcome [7] was “inactive”. The outcome [10] was “inactive” and the outcome [9] was “inactive”.

In the case of `CCC(C)(CC)c1cc(NC(=O)c2c(OC)cccc2OC)on1`, the outcome [5] was “inactive”, the outcome [6] was “inactive” and the outcome [7] was “inactive”. For the same compound, the outcome [10] was “inactive” and the outcome [9] was “inactive”.

For `COc1ccc(O)c(C(C)(C)C)c1`, the AC50 [1] was 44 µM (active), the outcome [2] was “inactive” and the outcome [3] was “inactive”. The outcome [4] was “inactive”, the AC50 [5] was 3.04 µM (active) and 633 nM (active) and the outcome [5] was “inactive”. For the same compound, the AC50 [6] was 3.03 µM (active) and 679 nM (active), the outcome [6] was “inactive” and the outcome [7] was “inactive”. The outcome [9] was “inactive”.

In the case of `O=C(O)C(F)(F)C(F)(F)C(F)(F)C(F)(F)C(F)(F)C(F)(F)C(F)(F)C(F)(F)F`, the outcome [1] was “inactive”, the outcome [2] was “inactive” and the outcome [3] was “inactive”. The outcome [4] was “inactive”, the outcome [7] was “inactive” and the outcome [8] was “inactive”. The outcome [10] was “inactive”.

For `O=NN(c1ccccc1)c1ccccc1`, the outcome [7] was “inactive”.

For `Oc1ccc(Cl)cc1Cl`, the outcome [7] was “inactive”.

In the case of `Cc1ccccc1O`, the outcome [7] was “inactive”, the outcome [8] was “inactive” and the outcome [10] was “inactive”.

With `ClC1=C(Cl)[C@]2(Cl)[C@@H]3[C@@H]4C[C@@H]([C@H]5O[C@@H]45)[C@@H]3[C@@]1(Cl)C2(Cl)Cl` the AC50 [5] was 0.476 µM (active), the AC50 [6] was 0.489 µM (active) and the outcome [7] was “inactive”. The AC50 [9] was 508 nM (active).

With `Clc1ccc(Cl)cc1` the outcome [7] was “inactive”.

For `CN(C)CCO`, the outcome [5] was “inactive”, the outcome [6] was “inactive” and the outcome [7] was “inactive”. For the same compound, the outcome [9] was “inactive”.

With `CCCCCCOC(=O)c1ccccc1C(=O)OCCCCCC` the outcome [7] was “inactive” and the outcome [10] was “inactive”.

For `O=C(NC(=O)c1cc(F)c(F)cc1Cl)Nc1cc(F)ccc1N1CCC(C(=O)O)CC1`, the outcome [7] was “inactive”.

For `Cc1cccc([N+](=O)[O-])c1`, the outcome [7] was “inactive”.

For `CC1=C2C[C@H]3[C@@H](CC=C4C[C@@H](O)CC[C@@]43C)[C@@H]2CC[C@]12O[C@@H]1C[C@H](C)CN[C@H]1[C@H]2C`, the outcome [7] was “inactive” and the outcome [10] was “inactive”.

With `c1cc2ccc3cccc4ccc(c1)c2c34` the outcome [7] was “inactive”.

In the case of `C1CC2OC2CC1C1CO1` (centres undefined), the outcome [7] was “inactive”.

With `Cc1ccc(O)c(C)c1` the outcome [7] was “inactive” and the outcome [10] was “inactive”.

With `CCOP(=S)(OCC)SCSC(C)(C)C` the outcome [7] was “inactive” and the outcome [10] was “inactive”.

With `O=S(=O)(O)C(F)(F)C(F)(F)C(F)(F)C(F)(F)C(F)(F)C(F)(F)F` the outcome [7] was “inactive” and the outcome [10] was “inactive”.

In the case of `O=S(=O)(O)C(F)(F)C(F)(F)C(F)(F)C(F)(F)F`, the outcome [7] was “inactive” and the outcome [10] was “inactive”.

For `CCOCCOC(C)=O`, the outcome [7] was “inactive”, the outcome [8] was “inactive” and the outcome [10] was “inactive”.

In the case of `Nc1ccc(-c2ccc(N)cc2)cc1`, the outcome [5] was “inactive”, the outcome [6] was “inactive” and the outcome [9] was “inactive”.

In the case of `CN(C)c1nc(=O)n(C2CCCCC2)c(=O)n1C`, the outcome [7] was “inactive”.

With `Cc1cccc(C)c1N` the outcome [7] was “inactive”, the outcome [8] was “inactive” and the outcome [10] was “inactive”.

With `Cc1ccccc1CO[C@@H]1C[C@@]2(C(C)C)CC[C@]1(C)O2` the outcome [7] was “inactive” and the outcome [8] was “inactive”.

For `Sc1ccccc1`, the outcome [7] was “inactive” and the outcome [10] was “inactive”.

With `Nn1cnnc1` the outcome [7] was “inactive” and the outcome [10] was “inactive”.

For `C=CC(=O)NCNC(=O)C=C`, the outcome [7] was “inactive”.

With `Cc1cc(-c2ccc(N)c(C)c2)ccc1N` the outcome [7] was “inactive” and the outcome [10] was “inactive”.

In the case of `c1ccc(-c2ccccc2)cc1`, the outcome [5] was “inactive”, the outcome [6] was “inactive” and the outcome [7] was “inactive”. The outcome [10] was “inactive” and the outcome [9] was “inactive”.

In the case of `Cc1cc(O)ccc1Cl`, the outcome [7] was “inactive”, the outcome [8] was “inactive” and the outcome [10] was “inactive”.

In the case of `CCOC(=O)C(O)(c1ccc(Cl)cc1)c1ccc(Cl)cc1`, the outcome [7] was “inactive”, the outcome [8] was “inactive” and the outcome [10] was “inactive”.

With `CC(C)C(=O)OCC(C)(C)C(OC(=O)C(C)C)C(C)C` (centres undefined) the outcome [5] was “inactive”, the outcome [6] was “inactive” and the outcome [9] was “inactive”.

With `Clc1ccc(C(c2ccccc2Cl)C(Cl)(Cl)Cl)cc1` (centres undefined) the outcome [7] was “inactive” and the outcome [10] was “inactive”.

With `CCCCCCCCOC(=O)c1ccccc1C(=O)OCCCCCCCC` the outcome [7] was “inactive”, the outcome [8] was “inactive” and the outcome [10] was “inactive”.

In the case of `Cc1cc2c3c(c1)C(c1ccccc1)=N[C@@H](NC(=O)c1ccncc1)C(=O)N3CC2`, the outcome [7] was “inactive” and the outcome [10] was “inactive”.
